Screening data: PubChem, National Center for Advancing Translational Sciences (NCATS)
Rows were chosen to be rich in hits. Some 10% of all compounds tested hit in one or more screens of this group.
KB-V1 cytotox – kills drug-selected multidrug resistant KB-V1 cells. KB-V1 MDR cells viability, CellTiter-Glo, 72 h. Potency, µM (titrated, usually from 46.1 µM), most hits filed as cytotoxic. AID 1347076. hit rate 3.4% among 400,000; also: % is scaled to controls: 0 for no effect and ±100 for the full control effect; nearly all actives have a fitted effect of over 60% in size
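In this primary screen, KB-V1 cells overexpressing P-gp are incubated with library compounds (lowest to highest concentration) for 72 h at 37 degrees C before a luminescent ATP viability read.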
SW480 rerep – DNA re-replication induction in SW480 cells; Potency, µM (highest dose often 46.1 µM), without a hit: at the top dose re-replication activation, most hits filed as activators; hit rate 1.8% among 340,000; AID 624297; SW480 DNA re-replication, Hoechst DNA content imaging, 48 h; also: % of control where 0% means no effect; nearly all actives have a fitted effect of over 55% in size
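Readout is total intensity of Hoechst-stained nuclei, excited at 405 nm and collected at 500-530 nm. Compound treatment lasted 48 hr at 37 C in 5% CO2 before staining.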
Gal4-VP16 FLuc – counter-screen for ROR gamma inhibitors: Gal4-VP16 reporter. AID 2546. Drosophila S2 Gal4-VP16 UAS-luciferase, luminescence, 20 h. hit rate 3.5% among 310,000. Potency, µM (top dose mostly 53.6 µM), for the others: top-dose activity, negative = inhibition, most hits filed as inhibitors;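 also: Gal4-VP16 expression switched on by copper sulfate through the metallothionein promoter; % is scaled to controls: 0 for no effect and ±100 for the full control effect; nearly all actives have a fitted effect of over 50% in size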
RORg inh – blocks mouse ROR gamma transcriptional activity | AID 2551 | Potency, µM (top dose mostly 53.6 µM), inactives show at the top dose activity change, negative = inhibition, most hits filed as inhibitors | hit rate 5.4% among 310,000 | P51450 | Drosophila S2 Gal4-RORgamma UAS-luciferase reporter, 20 h; also: % is scaled to controls: 0 for no effect and ±100 for the full control effect; nearly all actives have a fitted effect of over 60% in size
Target sequence (P51450 whole entry, looked up, the tested form may be a part): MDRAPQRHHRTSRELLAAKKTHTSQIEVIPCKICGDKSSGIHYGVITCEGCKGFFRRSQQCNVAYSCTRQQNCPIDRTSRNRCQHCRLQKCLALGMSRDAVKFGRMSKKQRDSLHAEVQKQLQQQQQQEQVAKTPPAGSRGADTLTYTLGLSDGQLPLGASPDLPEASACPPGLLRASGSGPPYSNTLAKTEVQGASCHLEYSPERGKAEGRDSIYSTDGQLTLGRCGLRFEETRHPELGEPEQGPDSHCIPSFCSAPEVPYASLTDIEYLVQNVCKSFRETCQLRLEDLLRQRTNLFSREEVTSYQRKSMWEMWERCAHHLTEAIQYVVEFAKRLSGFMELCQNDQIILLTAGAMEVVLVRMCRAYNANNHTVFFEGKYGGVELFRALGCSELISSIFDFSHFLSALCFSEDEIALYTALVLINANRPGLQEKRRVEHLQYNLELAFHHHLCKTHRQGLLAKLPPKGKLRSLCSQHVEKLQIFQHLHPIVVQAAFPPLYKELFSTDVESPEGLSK
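ROR gamma transcriptional activity was tracked as Gal4-UAS luciferase output in stably transfected Drosophila Schneider cells, with compound added 1 hr before 700 uM copper sulfate induction and a 20 hr ambient-temperature incubation.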
KB-3-1 cytotox – kills parental KB-3-1 adenocarcinoma cells | KB-3-1 viability, CellTiter-Glo ATP luminescence, 72 h | hit rate 1.4% among 400,000 | Potency, µM (titrated, usually from 46.1 µM), most hits filed as cytotoxic; also: % is scaled to controls: 0 for no effect and ±100 for the full control effect; nearly all actives have a fitted effect of over 60% in size
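Multi-concentration cytotoxicity screen in KB-3-1 cells grown in DMEM lacking phenol red with 10% FBS. After 72 h at 37 °C with compound, ATP-dependent luminescence was recorded.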
MCF10A rerep – DNA re-replication induction in MCF 10a cells. Potency, µM (doses to about 46.1 µM), inactives show at the top dose activity, positive = re-replication, hits mostly activators. hit rate 2.9% among 350,000. MCF 10A DNA re-replication, Hoechst nuclear intensity, 48 h; also: % of control where 0% means no effect; nearly all actives have a fitted effect of over 50% in size
* hit, by the source's call; i = inactive; ? = inconclusive; . = no result shown; [ ] = remark or other dose. Calls follow the shape of the dose curve; as a rule, active = well fitted curve in the direction sought with a large enough effect; inconclusive = small, poorly fitted or top-dose-only effect, or another doubt; inactive = no such curve, though single readings can be large; an effect the other way counts as inactive or inconclusive. Potency is read from the fitted curve at half-maximal effect.

SMILES	KB-V1 cytotox	SW480 rerep	Gal4-VP16 FLuc	RORg inh	KB-3-1 cytotox	MCF10A rerep
Cc1cccc(C(=O)NC(C(=O)Nc2nc(-c3ccccn3)cs2)C(C)C)c1 (stereo not given)	?	-4.1%	?	7.94µM*	i	17.1%
CCOC(=O)N1CCC(N2CCN(c3cc(C)ccc3C)CC2)CC1	23.1µM*	-2.8%	-1.6%	-1.4%	i	3.6%
COc1cccc(N2CCN(c3c(C#N)c(C(F)(F)F)nn3C)CC2)c1	13µM*	-1.5%	4.3%	11.9%	i	-7.4%
O=C(CSc1nc(-c2ccccc2)cc(C(F)(F)F)n1)NCc1cccs1	i	1.8%	?	-2.5%[10 µM]	i	6.51µM*
Cn1nnc(NC(=O)c2ccccc2)n1	i	2.1%	19.8%	?	i	10.7%
CCCCNc1cc(=O)oc2ccccc12	i	2.0%	2.0%	27.7%	i	0.2%
C=CCn1c(SCc2c(C)noc2C)nc2sc3c(c2c1=O)CCCCC3	?	13.4%	5.4%	-35.6%	i	?
O=c1[nH]c(CSc2nc(-c3ccc(F)cc3)cs2)nc2ccccc12	5.8µM*	-4.0%	-6.0%	2.4%	i	10.5%
COC(=O)c1sc(S(=O)(=O)Nc2c(C)nn(C)c2C)c(C(=O)OC)c1C	?	-30.6%	.	.	i	18.8%
C=CCn1c(SCc2c(C)noc2C)nc2cc(C(=O)O)ccc2c1=O	?	?	-0.6%	-24.2%	?	2.91µM*
CN(C)c1ccc(/C=N/NC(=O)c2ccc3c(c2)OCO3)cc1	i	11.9%	3.0%	?	i	-0.5%
C#CC[N+](C)(C)CC#Cc1ccc(C)cc1	i	-14.5%	1.1%	23.5%	11.6µM*	5.9%
CCOC(=O)c1c(NC(=O)N/N=C/c2ccccc2OCC)sc(C(C)=O)c1C	?	4.4%	-1.5%	28.7%	16.4µM*	?
Fc1ccccc1-c1nnc2c3ccccc3nc(N3CCOCC3)n12	i	-0.4%	-4.0%	10.5%	i	1.6%
Cc1cc(CN(C)Cc2cn(C)nc2-c2ccc(Oc3ccccc3)cc2)on1	9.2µM*	0.5%	1.7%	19.7%	i	3.8%
Cc1cccc(-n2c(C)nc3c(cnn3-c3ccc(F)cc3)c2=O)c1	?	-0.2%[9.22 µM]	7.08µM*	-39.3%	i	0.4%
Cc1ccc2[nH]c(=O)c(CN(C(=O)c3cccs3)c3ccccc3)cc2c1	3.26µM*	-0.2%	0.1%	37.4%	?	14.7%
CN1CCN(c2ccc(NC(=O)c3ccc(Oc4ccccc4)cc3)cc2)CC1	i	1.5%	3.2%	-38.2%	?	?
O=C(Nc1ccc(Cl)cc1)N1CCC(c2nc(-c3cccs3)no2)CC1	i	?	-6.2%	-5.0%	i	?
CCOC(=O)c1cccc(NC(=O)CN2C(=O)CC(C)(C)Sc3ccccc32)c1	i	.	.	.	i	.
COc1ccccc1C(=O)Nc1nnc(SCC(=O)NCc2ccco2)s1	i	20.6µM*	?	?	i	0.0%
COc1cc(C(=O)NCC(c2cccs2)S(=O)(=O)c2ccc(F)cc2)cc(OC)c1OC (stereo not given)	i	.	.	.	i	.
Cc1cc(C(=O)N2CCC2(C)C(=O)NS(=O)(=O)c2cccc(OC(F)F)c2)nn1C (stereo not given)	i	.	.	.	i	.
CCC(=O)Nc1cccc(C(=O)/C=C/c2cccs2)c1	i	?	?	?	i	24.2%
Cc1cc(C)c(Cn2c3ccccc3c3cnn(CC(=O)NC4CCC(C)CC4)c(=O)c32)c(C)c1 (stereo not given)	i	.	.	.	i	.
SMILES	KB-V1 cytotox	SW480 rerep	Gal4-VP16 FLuc	RORg inh	KB-3-1 cytotox	MCF10A rerep
Cn1cnc2c(cnn2C)c1=N	i	-17.4%	.	.	i	-19.1%
Cc1[nH]n(-c2ccccc2)c(=O)c1C(C[N+](=O)[O-])c1ccc(Cl)cc1 (stereo not given)	i	16.4µM*	?	-11.3%	i	?
C=CCNC(=S)NNc1nc(Nc2ccccc2)nc(N2CCCCC2)n1	i	4.1%	?	3.98µM*	i	14.7%
CC1(C(=O)Nc2ccc3c(c2)OCCO3)CN(S(C)(=O)=O)CC(=O)N1C1CCCCCC1 (stereo not given)	i	.	.	.	i	.
Oc1ccc(Cl)cc1/C=C/c1ccc2cccc(O)c2n1	i	20.6µM*	4.47µM*	3.16µM*	?	?
COC(=O)c1cc2oc3ccccc3c2n1Cc1nc(-c2cccc(Cl)c2)oc1C	?	.	.	.	i	.
COC(=O)C[C@H]1C=C[C@@H](NC(=O)C2CC2)[C@@H](CO)O1	i	.	.	.	i	.
CN(C(=O)CN1C(=O)/C(=C/c2ccccc2Cl)SC1=S)C1CCS(=O)(=O)C1 (stereo not given)	?	0.4%	?	10µM*	i	?
CCNc1sc(C(=O)c2cccs2)c(N)c1-c1nc2ccccc2s1	i	0.82µM*	7.94µM*	?	i	?
Cc1onc(-c2ccccc2Cl)c1C(=O)N1CCc2ccccc21	23.1µM*	7.4%	.	7.9%[0.365 µM]	i	1.2%
Cc1cc(Br)c(OCc2ccc(C(=O)N/N=C3\CC4CC=CC34)cc2)c(Br)c1 (stereo not given)	i	-2.8%	?	7.94µM*	i	15.3%
CCN1CCN(c2oc(-c3ccc(COc4ccc(C)cc4)o3)nc2C#N)CC1	i	.	.	.	i	.
COC(=O)N/N=C/c1cccs1	?	-8.2%	-7.5%	-24.0%	?	-0.6%
COc1cc([N+](=O)[O-])ccc1-c1ccc(/C=N/NC(=O)c2ccccc2O)o1	.	.	3.98µM*	1µM*	.	.
Cc1ccc(NC(=S)N2CCN(S(=O)(=O)c3ccccc3)CC2)cc1	i	1.3%	6.0%	?	i	-2.4%
C(=C\c1ccnc2ccccc12)/c1cccs1	?	.	.	.	i	.
CCCCCCCCCCCCCCC1CO1 (stereo not given)	.	.	-4.6%	14.9%	.	.
